Outcome data for 16 compounds are collected here from PubChem BioAssay AID540259 (Broad Institute, 2011).

SMILES strings stand for the structures. Entries with a potency or affinity are not part of this list. The source made the active and inactive calls.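 The calls were made as follows: active = cell killing, meaning signal decrease, with fitted half-maximal dose at or below ten times the top valid tested dose; inconclusive = poor fit, or flat curve with 30 to 70% signal loss; inactive = the rest.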

This test can be described thus: HeLa cell cytotoxicity, dose response, cytotoxicity control for MITF activator project, CellTiter-Glo luminescence, cherry-pick samples (AID 540259). The note with it: HeLa viability, CellTiter-Glo ATP luminescence, 24 h; series mostly up to 35 µM. Background: In ATP-based viability assays light output follows the ATP content of the culture.
For `CCC(=O)Nc1sc(C(=O)Nc2ccccc2F)c(C)c1C(=O)OC`, the result was inactive.

Turning to `O=c1c(-c2ccc(O)cc2)coc2cc(O)cc(O)c12`, the result was inactive.

In the case of `Cc1nc2cc3nc(C)sc3cc2s1`, the call was inactive.

`COc1ccc2cc(C(=O)NCCc3ccccc3)[nH]c2c1`: the result was inactive.

`COc1ccccc1/C=C/C=N/n1c(-c2ccccn2)n[nH]c1=S`: the call was inactive.

Regarding `CC1CCC(NC(=O)c2cc3c(s2)CCCC3)CC1` (stereo unspecified), the compound was called inactive.

Regarding `C/C(=N/NC(=O)c1ccncc1)c1ccc(NC(=O)c2ccc(Cl)cc2Cl)cc1`, the call was inactive.

In the case of `CCS(=O)(=O)N1Cc2ccccc2CC1C(=O)NCc1cccc(OC)c1` (stereo unspecified), the result was inactive.

With `CC(=O)c1cccc(OCc2cc(C(=O)N(C)Cc3cnccn3)no2)c1`, the call was inactive.

Consider `CC(C)C(=O)Nc1cccc(-c2cnc3ccccc3n2)c1`, for which the outcome was inactive.

Consider `COc1ccc(-n2nc(C(=O)NCC(=O)N3CCN(c4ccccc4)CC3)c3ccccc3c2=O)c(OC)c1`, for which the outcome was inactive.

As for `CCCCN(C(=O)Cc1cccs1)c1nnc(-c2cccnc2)s1`, the compound was called inactive.

As for `CC(NC(=O)c1cc(COc2ccccc2)on1)c1nccs1` (stereo unspecified), the compound was classed as inactive.

For `c1ccc(SCc2nc(-c3ccccn3)no2)cc1`, the call was inactive.

With `CC(C)(C)c1ccc(-c2noc(-c3ccno3)n2)cc1`, the compound was called inactive.

For `c1ccc(-c2ccc3[nH]ccc3c2)cc1`, the call was inactive.
